“And” between values parts separate entries of the source, which are not always exact repeats. Equal values may be shown once. The campaign covered roughly 5,500 compounds. About 2,000 (36%) were called active. Not shown: some 18% with an inconclusive outcome. Rule as the data show it: active = normalized growth mostly below about 0.91 (no sharp cut-off); inconclusive = no clear call, values can overlap the other calls; inactive = mostly above about 0.92. The list shows a part of the results.
Experiment: chemical genetic growth profiling, strain panel (AID 1159580);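 also: tested at 20 µM; growth read once vehicle control cultures reached saturation at 30 °C; 1 = growth at the plate median or of vehicle wells; lower values mean less growth of the strain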
Conditions: S. cerevisiae deletion strains, growth OD

For `O=C(/C=C/c1ccccc1)c1ccc(O)cc1`, the normalized growth (locus YAL013W, strain DEP1, stronger effect = lower value) was 0.736 (active), the normalized growth (locus YAL021C, strain ccr4, stronger effect = lower value) was 0.633 (active) and the normalized growth (locus YAL026C, strain drs2, stronger effect = lower value) was 0.192 (active). The normalized growth (locus YAL030W, strain snc1, stronger effect = lower value) was 0.247 (active), the normalized growth (locus YBL061C, strain skt5, stronger effect = lower value) was 0.263 (active) and the normalized growth (locus YBR009C, strain hhf1, stronger effect = lower value) was 0.0771 (active). The normalized growth (locus YBR021W, strain FUR4, stronger effect = lower value) was 0.891 (inactive), the normalized growth (locus YBR023C, strain chs3, stronger effect = lower value) was 0.399 (active) and the normalized growth (locus YBR171W, strain sec66, stronger effect = lower value) was 0.112 (active). For the same compound, the normalized growth (locus YBR229C, strain ROT2, stronger effect = lower value) was 0.887 (active), the normalized growth (locus YBR231C, strain swc5, stronger effect = lower value) was 0.315 (active) and the normalized growth (locus YBR279W, strain paf1, stronger effect = lower value) was 0.494 (active). For the same compound, the normalized growth (locus YCL011C, strain gbp2, stronger effect = lower value) was 0.1 (active), the normalized growth (locus YCL016C, strain dcc1, stronger effect = lower value) was 0.2 (active) and the normalized growth (locus YCL029C, strain bik1, stronger effect = lower value) was 0.831 (active). The normalized growth (locus YCL061C, strain MRC1, stronger effect = lower value) was 0.102 (active), the normalized growth (locus YCL069W, strain vba3, stronger effect = lower value) was 0.218 (active) and the normalized growth (locus YCR088W, strain abp1, stronger effect = lower value) was 0.157 (active). The normalized growth (locus YDL005C, strain med2, stronger effect = lower value) was 0.64 (active), the normalized growth (locus YDL035C, strain GPR1, stronger effect = lower value) was 0.723 (active) and the normalized growth (locus YDL040C, strain nat1, stronger effect = lower value) was 0.706 (active). The normalized growth (locus YDL074C, strain BRE1, stronger effect = lower value) was 0.593 (active), the normalized growth (locus YDL101C, strain DUN1, stronger effect = lower value) was 0.618 (active) and the normalized growth (locus YDL134C, strain PPH21, stronger effect = lower value) was 0.661 (active). The normalized growth (locus YDL185W, strain tfp1, stronger effect = lower value) was 0.817 (active), the normalized growth (locus YDL192W, strain arf1, stronger effect = lower value) was 0.726 (active) and the normalized growth (locus YDR001C, strain nth1, stronger effect = lower value) was 0.316 (active). For the same compound, the normalized growth (locus YDR069C, strain doa4, stronger effect = lower value) was 0.742 (active), the normalized growth (locus YDR101C, strain arx1, stronger effect = lower value) was 0.88 (active) and the normalized growth (locus YDR137W, strain rgp1, stronger effect = lower value) was 0.198 (active). The normalized growth (locus YDR150W, strain NUM1, stronger effect = lower value) was 0.87 (active), the normalized growth (locus YDR159W, strain sac3, stronger effect = lower value) was 0.26 (active) and the normalized growth (locus YDR162C, strain NBP2, stronger effect = lower value) was 0.182 (active). The normalized growth (locus YDR195W, strain ref2) was 0.22 (active), the normalized growth (locus YDR297W, strain sur2, stronger effect = lower value) was 0.19 (active) and the normalized growth (locus YDR318W, strain mcm21, stronger effect = lower value) was 0.788 (active). For the same compound, the normalized growth (locus YDR334W, strain swr1, stronger effect = lower value) was 0.185 (active), the normalized growth (locus YDR335W, strain msn5, stronger effect = lower value) was 0.16 (active) and the normalized growth (locus YDR388W, stronger effect = lower value) was 0.863 (active). For the same compound, the normalized growth (locus YDR392W, strain spt3, stronger effect = lower value) was 0.0785 (active), the normalized growth (locus YDR502C, strain sam2, stronger effect = lower value) was 0.758 (active) and the normalized growth (locus YEL003W, strain gim4, stronger effect = lower value) was 0.0639 (active). The normalized growth (locus YEL037C, strain rad23, stronger effect = lower value) was 0.602 (active), the normalized growth (locus YEL061C, strain CIN8 (second series), stronger effect = lower value) was 0.0689 (active) and the normalized growth (locus YEL061C, strain CIN8, stronger effect = lower value) was 0.506 (active). The normalized growth (locus YER015W, strain faa2, stronger effect = lower value) was 0.264 (active), the normalized growth (locus YER016W, strain bim1, stronger effect = lower value) was 0.176 (active) and the normalized growth (locus YER110C, stronger effect = lower value) was 0.89 (active). For the same compound, the normalized growth (locus YER111C, strain swi4, stronger effect = lower value) was 0.124 (active), the normalized growth (locus YER155C, strain BEM2 (second series), stronger effect = lower value) was 0.093 (active) and the normalized growth (locus YER155C, strain BEM2, stronger effect = lower value) was 0.568 (active). For the same compound, the normalized growth (locus YER167W, strain BCK2, stronger effect = lower value) was 0.74 (active), the normalized growth (locus YFR010W, strain ubp6, stronger effect = lower value) was 0.648 (active) and the normalized growth (locus YGL078C, strain dbp3, stronger effect = lower value) was 0.926 (inactive). The normalized growth (locus YGL086W, strain mad1, stronger effect = lower value) was 0.733 (active), the normalized growth (locus YGL167C, strain pmr1, stronger effect = lower value) was 0.83 (active) and the normalized growth (locus YGL173C, strain kem1, stronger effect = lower value) was 0.403 (active). For the same compound, the normalized growth (locus YGL227W, strain vid30, stronger effect = lower value) was 0.0651 (active), the normalized growth (locus YGL240W, strain doc1, stronger effect = lower value) was 0.358 (active) and the normalized growth (locus YGL248W, strain PDE1, stronger effect = lower value) was 0.716 (active). The normalized growth (locus YGL253W, strain hxk2, stronger effect = lower value) was 0.177 (active), the normalized growth (locus YGR078C, strain PAC10, stronger effect = lower value) was 0.429 (active) and the normalized growth (locus YGR135W, strain pre9, stronger effect = lower value) was 0.771 (active). For the same compound, the normalized growth (locus YGR229C, strain SMI1, stronger effect = lower value) was 0.253 (active), the normalized growth (locus YGR252W, strain gcn5, stronger effect = lower value) was 0.648 (active) and the normalized growth (locus YHR013C, strain ard1, stronger effect = lower value) was 0.353 (active). For the same compound, the normalized growth (locus YHR027C, strain rpn1, stronger effect = lower value) was 0.51 (active), the normalized growth (locus YHR030C, strain SLT2, stronger effect = lower value) was 0.38 (active) and 0.945 (inactive) and the normalized growth (locus YHR079C, strain IRE1 (second series), stronger effect = lower value) was 0.494 (active). For the same compound, the normalized growth (locus YHR079C, strain IRE1, stronger effect = lower value) was 0.788 (active), the normalized growth (locus YHR094C, strain hxt1, stronger effect = lower value) was 0.944 (inactive) and the normalized growth (locus YHR129C, strain ARP1, stronger effect = lower value) was 0.635 (active). For the same compound, the normalized growth (locus YHR142W, strain chs7, stronger effect = lower value) was 0.113 (active), the normalized growth (locus YHR200W, strain rpn10, stronger effect = lower value) was 0.898 (active) and the normalized growth (locus YIL066C, strain RNR3, stronger effect = lower value) was 0.515 (active). For the same compound, the normalized growth (locus YIL073C, strain SPO22, stronger effect = lower value) was 0.7 (inactive), the normalized growth (locus YIL125W, strain kgd1, stronger effect = lower value) was 0.931 (active) and the normalized growth (locus YIR030C, strain dcg1, stronger effect = lower value) was 0.853 (active). For the same compound, the normalized growth (locus YJL092W, strain hpr5, stronger effect = lower value) was 0.299 (active), the normalized growth (locus YJL095W, strain BCK1 (second series), stronger effect = lower value) was 0.0714 (active) and the normalized growth (locus YJL095W, strain BCK1, stronger effect = lower value) was 0.205 (active) and 0.945 (inactive). The normalized growth (locus YJL115W, strain asf1, stronger effect = lower value) was 0.444 (active), the normalized growth (locus YJL129C, strain trk1, stronger effect = lower value) was 0.209 (active) and the normalized growth (locus YJL134W, strain LCB3, stronger effect = lower value) was 0.93 (inactive). For the same compound, the normalized growth (locus YJL154C, strain vps35, stronger effect = lower value) was 0.678 (active), the normalized growth (locus YJL164C, strain tpk1, stronger effect = lower value) was 0.162 (active) and the normalized growth (locus YJL166W, strain qcr8, stronger effect = lower value) was 0.0857 (active). For the same compound, the normalized growth (locus YJL168C, strain set2, stronger effect = lower value) was 0.913 (active), the normalized growth (locus YJL187C, strain SWE1 (second series), stronger effect = lower value) was 0.697 (active) and the normalized growth (locus YJR043C, strain POL32, stronger effect = lower value) was 0.597 (active). The normalized growth (locus YJR066W, strain TOR1, stronger effect = lower value) was 0.883 (inactive).

From PubChem BioAssay AID1159580 (chemical genetic matrix, 2015)
